# Inconclusive results are not listed. Where a call stands in place of a potency, no number is given. A number with no mark means an inactive call. Active and inactive are the calls of the source. The call rests on the fitted dose curve; in most records, active means well fitted cell-killing curve with a large enough effect in the repeat runs; inconclusive means weak or mixed curves, or effect the other way; inactive means no such curve, though single readings can be large or run the other way.
# Test: qHTS assay to identify small molecule agonists of the RXR signaling pathway - cell viability counter screen (AID 1159529); further: nearly all actives have a fitted effect of over 50% in size
# Settings: RXR-alpha-bla HEK293T viability, CellTiter-Glo, 16 h; series mostly up to 76.8 µM; activity change, negative = cytotoxicity: at the top concentration
# Source text: National Center for Advancing Translational Sciences [NCATS]
# NIH Chemical Genomics Center [NCGC]
# U.S. Environmental Protection Agency [EPA]
# National Institutes of Environmental Health Sciences [NIEHS]
# National Toxicology Program [NTP]
# U.S. Food and Drug Administration [FDA]
# The Retinoid X receptor (RXR), a nuclear hormone receptor expressed in liver, spleen, placenta, epidermis, central nervous system. These receptors are able to form homo and heterodimers with other nuclear receptors and due to this heterodimerizing ability, RXR functions as master regulators producing diverse physiological effects. Three subtypes of RXR exist; alpha, beta and gamma. Retinoid X receptor alpha (RXR-alpha) has potential roles in metabolic signaling pathways, skin alopecia, dermal cysts, cardiac development, insulin sensitization etc. Therefore screening environmental chemicals on RXR-alpha signaling can be used for the studies focused on such therapeutic applications. For quantification of RXR-alpha ligands signaling, GeneBLAzer RXR alpha-UAS-bla HEK 293T (Life Technologies, Carlsbad, CA) cells containing a beta-lactamase reporter-gene under control of Retinoid X receptor-alpha response element were used to screen Tox21 10K library. The cytotoxicity of the Tox21 compound library against the RXR-alpha HEK 293T cell line was tested in parallel by measuring cell viability using CellTiter-Glo assay (Promega Corporation, Madison, WI) in the same wells.
# Tox21 Assay Protocol Summary:
# RXR-alpha HEK 293T cells were dispensed at 2,000 cells/6 uL of assay medium containing 2% charcoal-stripped FBS using a Multidrop Combi (ThermoFisher Scientific, Waltham, MA) dispenser. The assay was performed in black wall/clear-bottom 1536-well plates (Greiner Bio-One North America Inc. Monroe, NC). Tetraoctyl ammonium bromide was used as a positive control in the cytotoxicity screen. After the assay plates were incubated at 37 C and 5% CO2 for 5 hr, 23 nL of compounds dissolved in DMSO, positive control or DMSO only were transferred to the assay plate by a Pintool station (Kalypsys, San Diego, CA). The assay plates were incubated at 37 C and 5% CO2 for 16 hr. One uL of LiveBLAzer B/G FRET substrate (Life Technologies) was added using a Flying Reagent Dispenser (FRD) (Aurora Discovery, San Diego, CA) and the plates were incubated at room temperature for 2 hr. Fluorescence intensity (405 nm excitation, 460/530 nm emission) was measured using an Envision plate reader (PerkinElmer, Shelton, CT). For cytotoxicity, 4 uL/well of CellTiter-Glo reagent was added into the assay plates using an FRD. After 30 min incubation at room temperature, the luminescence intensity was measured using a ViewLux plate reader (PerkinElmer).
# Potency means the concentration at half of the fitted maximal effect.
SMILES,Potency,"activity change, negative = cytotoxicity"
Cc1ccc(C(=O)O)o1,inactive,–
O=C(c1cc(O)c(O)c(O)c1)c1ccc(O)c(O)c1O,–,-20% [at 35.3 µM]
C/C=C(C)/C=C/C=C(C)C,inactive,–
CS(=O)(=O)Nc1ccc([N+](=O)[O-])cc1Oc1ccccc1,–,-13.5% [at 35.3 µM]
CCC(=O)O,inactive,–
CC1(C)CC(N=C=O)CC(C)(CN=C=O)C1 (stereo not given),inactive,–
CC#C[C@]1(O)CC[C@H]2[C@@H]3CCC4=CC(=O)CCC4=C3[C@@H](c3ccc(N(C)C)cc3)C[C@@]21C,–,-11.2% [at 35.3 µM]
CC(C)Cc1ccccc1,inactive,–
C[C@@H](O)[C@H]1C(=O)N2C(C(=O)O)=C(S[C@@H]3CN[C@H](C(=O)N(C)C)C3)[C@H](C)[C@H]12,inactive,–
OC[C@@H](O)[C@H](O)[C@H](O)[C@@H](O)CO,inactive,–
O=C(Cl)c1c(Cl)c(Cl)c(C(=O)Cl)c(Cl)c1Cl,inactive,–
CCC(C)C=O (stereo not given),inactive,–
Oc1ccc2ccccc2c1,–,5.08%
NS(=O)(=O)c1cc2c(cc1Cl)NC=NS2(=O)=O,inactive,–
CC1=C(CC(=O)O)c2cc(F)ccc2/C1=C\c1ccc(S(C)=O)cc1 (stereo not given),inactive,–
O=C1O[C@H](CO)[C@@H](O)[C@H](O)[C@H]1O,inactive,–
O=[N+]([O-])c1cc(N(CCO)CCO)ccc1NCCO,inactive,–
OCCOCCOCCOCCO,inactive,–
Nc1nc2ncc(CNc3ccc(C(=O)N[C@@H](CCC(=O)O)C(=O)O)cc3)nc2c(=O)[nH]1,inactive,–
Cn1c([N+](=O)[O-])cnc1COC(N)=O,inactive,–

SMILES,Potency,"activity change, negative = cytotoxicity"
C=C1CC[C@H](O)CC1=C/C=C1\CCC[C@]2(C)[C@@H]([C@H](C)/C=C/[C@H](C)C(C)C)CC[C@@H]12,24.5 µM (active),–
OCC1CCCO1 (stereo not given),inactive,–
Cc1cc(=O)[nH]c(C(C)C)n1,inactive,–
O=S(=O)(O)c1cc(S(=O)(=O)O)c2c(N=Nc3ccccc3)c(O)ccc2c1,inactive,–
C=C(C#N)C(=O)OCC,inactive,–
OC[C@@H](O)[C@@H](O)[C@H](O)[C@@H](O)CO,inactive,–
CCOC(=O)/C=C\C(=O)OCC,–,-1.43%
CCOC(=O)C1OC1c1ccccc1 (stereo not given),–,-12.4%
C[C@@H]1O[C@@H](OC[C@H]2O[C@@H](Oc3c(-c4ccc(O)c(O)c4)oc4cc(O)cc(O)c4c3=O)[C@H](O)[C@@H](O)[C@@H]2O)[C@H](O)[C@H](O)[C@H]1O,inactive,–
CCCCC(CC)C(=O)OCCOCCOCCOC(=O)C(CC)CCCC (stereo not given),inactive,–
CCCCC(CC)COC(C)=O (stereo not given),inactive,–
CCCCNC(N)=O,inactive,–
CC[Si](OC(C)=O)(OC(C)=O)OC(C)=O,inactive,–
O=C(O)c1ccc([N+](=O)[O-])cc1,inactive,–
CC(C)(CO)COC(=O)C(C)(C)CO,inactive,–
CC1=C(/C=C/C(C)=C/C=C/C(C)=C/CO)C(C)(C)CCC1,inactive,–
O=[N+]([O-])c1cccc(Cl)c1,inactive,–
c1ccc2[nH]cnc2c1,inactive,–
CCOC(=O)[C@H](CCc1ccccc1)N[C@@H](C)C(=O)N1Cc2ccccc2C[C@H]1C(=O)O,inactive,–
COCC(=O)O,inactive,–
